These results are taken from PubChem BioAssay AID488969 (Vanderbilt High Throughput Screening Facility, 2010).

In all, about 110,000 compounds were measured (“z-score”: median about -0.1, highest 2% from about 2 on). The sample holds the highest values, similar compounds and a random draw of the others, so the mix is not that of the screen. Calls of active or inactive are those of the source.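 The calls were made as follows: active = z-score in the third read window above 3 or below -3; inactive = the rest.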

Chain of Metabotropic glutamate receptor 8 (Rattus norvegicus) (P70579 whole entry, looked up): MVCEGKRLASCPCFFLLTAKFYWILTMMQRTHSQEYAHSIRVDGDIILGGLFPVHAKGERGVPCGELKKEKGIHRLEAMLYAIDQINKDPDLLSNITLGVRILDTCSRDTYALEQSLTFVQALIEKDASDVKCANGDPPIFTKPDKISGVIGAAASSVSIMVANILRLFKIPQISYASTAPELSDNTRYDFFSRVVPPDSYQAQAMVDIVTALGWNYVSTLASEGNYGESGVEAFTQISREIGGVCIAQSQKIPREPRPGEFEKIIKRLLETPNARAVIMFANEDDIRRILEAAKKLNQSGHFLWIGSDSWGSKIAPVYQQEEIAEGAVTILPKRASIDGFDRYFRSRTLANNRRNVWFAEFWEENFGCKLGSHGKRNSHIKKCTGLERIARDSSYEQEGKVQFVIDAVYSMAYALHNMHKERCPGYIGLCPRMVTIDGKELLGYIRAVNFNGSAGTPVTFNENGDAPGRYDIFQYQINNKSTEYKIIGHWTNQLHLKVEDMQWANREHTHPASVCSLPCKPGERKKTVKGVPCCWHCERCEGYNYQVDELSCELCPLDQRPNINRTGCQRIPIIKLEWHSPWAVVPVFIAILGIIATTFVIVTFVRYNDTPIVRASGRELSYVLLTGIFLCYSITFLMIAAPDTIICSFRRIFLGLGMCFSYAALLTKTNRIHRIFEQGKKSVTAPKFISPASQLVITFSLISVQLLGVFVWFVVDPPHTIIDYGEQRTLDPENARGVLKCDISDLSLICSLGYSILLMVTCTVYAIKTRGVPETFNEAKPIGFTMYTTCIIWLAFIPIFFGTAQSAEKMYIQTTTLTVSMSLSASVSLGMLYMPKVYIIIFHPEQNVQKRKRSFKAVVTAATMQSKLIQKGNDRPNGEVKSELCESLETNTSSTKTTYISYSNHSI

This experiment has as its target Metabotropic glutamate receptor 8 (Rattus norvegicus) (UniProt P70579). The experiment in a line: rat mGluR8 modulators via GIRK flux, primary screen, cell-based, thallium flux, HTS (AID 488969). The settings on record: HEK293 rat mGluR8, GIRK (G protein-gated inwardly rectifying potassium channel) thallium flux, FluoZin2; at 10 µM; stronger effect = higher value; submaximal glutamate (EC20) added with thallium.
As to `COC(=O)c1cccc(NC(=S)Nc2cccc(Cl)c2C)c1`, the z-score is 0.445.

`CC(c1ccco1)N(C(=O)c1ccccc1NS(=O)(=O)c1cc([N+](=O)[O-])ccc1Cl)c1ccccn1` (stereo not given): the z-score is 2.18.

Take `CN1CCN(CCNC(=O)c2cc3c(=O)n(C)c4ccccc4c3n2C)CC1`: the z-score was 0.327.

Turning to `CCOc1ccc2[nH]cc(C(=O)N3CCN(C4CCCCC4)CC3)c(=O)c2c1`, the z-score was -0.123.

`COc1cccc(C(=O)OCC(=O)Nc2cc(C)c(C)cc2[N+](=O)[O-])c1`: the z-score is -0.131.

With `CC1(C)CC(=O)C=C(NCc2ccco2)C1`, the z-score was -0.0748.

For the compound `Cc1c(NC(=O)C(C)Sc2nnc(-c3ccccc3)o2)c(=O)n(-c2ccccc2)n1C` (stereo not given), the z-score was -0.308.

In turn, `Cc1cc(C)c2nc(SCC(=O)NCCN3C(=O)CSC3=O)cc(C)c2c1` had a z-score of -0.238.

Regarding `COc1cccc(NC(=O)c2ocnc2C)c1`, the z-score was found to be -0.0866.

As to `Cc1cc(NC(=O)c2ccoc2C)no1`, the z-score was -0.105.

The compound `COCCn1c(=S)[nH]c2cc(C(=O)N3CCN(c4ccccc4OC)CC3)ccc2c1=O` came in with a z-score of -0.495.

For the compound `CCOC(=O)c1c(N)nn(C(=O)CC)c1-c1ccccc1`, the z-score came to -0.667.

Compound `O=C(Nc1ccc(C(F)(F)F)cc1)c1cc(-c2cccnc2)nc2ccc(Br)cc12` returned a z-score of -0.0141.

Compound `COc1ccc(C(=O)NC(=S)Nc2ccccc2F)cc1` had a z-score of 0.595.

The compound `C=CCC1(O)CC(c2ccco2)NC(c2ccco2)C1CCC` (stereo not given) returned a z-score of 1.08.

Take `Cc1oc(-c2ccccc2Cl)nc1CSCC(=O)NC1CCCC1`: the z-score was -0.0255.

Compound `O=C(Nc1ccc(Cl)cc1)Nc1ccccc1C(=O)NCc1ccco1` showed a z-score of -0.534.

The compound `CCc1nc2ccccc2[nH]1` gave a z-score of 0.00543.

`COc1ccc(Cn2cnc3sccc3c2=O)cc1` yielded a z-score of -0.167.

As to `CS(=O)(=O)N(CC(=O)N1CCN(Cc2ccc3c(c2)OCO3)CC1)Cc1ccc(Cl)cc1`, the z-score is 0.174.

`COc1ccc(-c2csc(Nc3cccnc3)n2)cc1OC` displayed a z-score of -0.0895.

`O=C(NC(=S)Nc1ccc2c(c1)OCCO2)c1cccc(Br)c1`: the z-score was 0.945.

In turn, `Cc1ccc(Cl)c2c1NC(=O)C2(O)CC(=O)c1ccc(F)cc1` (stereo not given) came in with a z-score of -0.203.

In turn, `O=S(=O)(c1ccc(Nc2ccc3c(c2)OCO3)nc1)N1CCOCC1` came in with a z-score of 2.28.

Consider `COc1ccc(NC(=O)C(NC(=O)CC2NC(=O)NC2=O)c2ccccc2)cc1` (stereo not given), for which the z-score is 0.0457.

On to `O=C1Nc2ccccc2C12OCCCO2`, for which the z-score was 0.489.

In the case of `c1csc(-c2nnc(NC3CCCCC3)c3ccccc23)c1`, the z-score is -1.27.

Consider `CCOc1ccc(NC(=S)Nc2ccc(C)c([N+](=O)[O-])c2)cc1`, for which the z-score is 0.652.

With `CCCCn1c(C(C)O)nc2ccccc21` (stereo not given), the z-score came to -0.321.

With `COc1ccc(C(=O)NC(=S)NNC(=O)Cc2cccs2)cc1`, the z-score was 0.741.

The compound `O=C(c1ccco1)N1CCN(S(=O)(=O)c2ccc3[nH]c(=O)oc3c2)CC1` gave a z-score of 0.249.

`CCN(CC)S(=O)(=O)c1cccc(C(=O)N[C@H](C(=O)Nc2nc3ccccc3s2)C(C)C)c1` registered a z-score of 0.326.

Turning to `CCOCC(=O)Nc1nnc(C)s1`, the z-score was 1.02.

Consider `O=C(Nc1nc2ccccc2s1)c1ccc(Cl)s1`, for which the z-score was found to be 1.22.

As for `CCCCOc1ccc(C(=O)NNC(=S)NC(=O)CC)cc1`, the z-score was 4.28 (active).

`CCN1C2=NCCCN2c2ccccc21` gave a z-score of 0.0152.

Turning to `CCOC(=O)CN1NC2(CCCCC2)NC1=S`, the z-score was 0.284.

On to `Cc1cccc(-c2nc(CSCC(=O)N3CCN(c4ccccn4)CC3)c(C)o2)c1`, for which the z-score is -1.37.

As to `Nc1ccc(Sc2cnn(-c3ccccc3)c(=O)c2Cl)cc1`, the z-score was -2.01.

Turning to `COC(=O)c1sc(NC(=S)NC(=O)c2ccccc2Cl)nc1C`, the z-score was 5.46 (active).

Consider `O=C(Nc1ccccc1)c1cnc2n(c1=O)CCS2`, for which the z-score is -0.146.

Compound `CCN=c1sc2ccccc2n1CC(O)COc1ccccc1` (stereo not given) displayed a z-score of 0.979.

With `Cc1ccccc1N=C1NC(=O)CS1`, the z-score is 0.516.

Compound `CCC(=O)Nc1nc2ccc(S(C)(=O)=O)cc2s1` showed a z-score of 0.244.

With `CCOC(=O)c1sc(NC(=S)NC(=O)c2ccccc2Cl)c(C(=O)OCC)c1C`, the z-score stood at 0.214.

The compound `O=S1(=O)CC(N2CCOCC2)c2ccccc21` (stereo not given) yielded a z-score of -0.0158.

For the compound `S=c1[nH]nc(-c2ccccn2)n1/N=C/c1ccc(Br)s1`, the z-score was 5.6 (active).

Turning to `S=C(Nc1ccc(Cl)cc1Cl)Nc1ccccc1Oc1ccccc1`, the z-score was 4.54 (active).

`COC(=O)c1[nH]c2ccccc2c1NC(=O)/C=C/c1ccc2c(c1)OCO2` returned a z-score of 0.563.

Compound `CC(/C=N/NC(=O)c1ccc(Br)cc1)=C\c1ccccc1` gave a z-score of -1.26.

`Cc1nnc(NC(=O)CCSc2ccccc2)s1`: the z-score turned out to be 2.67.

With `N#Cc1c(N)sc2c1CCN(CCc1ccccc1)C2`, the z-score was found to be 0.208.

`CCN(CC)c1ccc2cc(-c3nnc(-c4ccncc4)o3)c(=O)oc2c1` showed a z-score of -1.17.

`CCS(=O)(=O)NC(C)C(c1cccs1)N1CCN(c2ccc(F)cc2)CC1` (stereo not given) gave a z-score of 0.062.

With `Cc1cc(Cl)ccc1OCC(=O)Nc1ccccc1N1CCOCC1`, the z-score is 2.81.

The compound `CCCCN(CCCNC(=O)C1CCN(S(=O)(=O)N2CCOCC2)CC1)c1ccccc1` showed a z-score of -1.17.

For the compound `Cc1cc(/C=C2/C(=O)NN(c3ccccc3)C2=O)c(C)n1-c1cccc(O)c1`, the z-score is -0.338.

Take `O=C(CSc1c[nH]c2ccccc12)NCc1ccc2c(c1)OCO2`: the z-score was found to be 2.27.

Regarding `C=CCOc1ccc(CNn2c(C)n[nH]c2=S)cc1OC`, the z-score is 0.17.

On to `CCc1c(C(=O)Nc2nnc(C3CC3)s2)csc1C`, for which the z-score was 1.09.

In turn, `COc1c(Cl)cc(Cl)cc1CNCCNCCO` registered a z-score of 0.598.

Turning to `O=S(=O)(Nc1ccc(N2CCCCC2)cc1)c1cccs1`, the z-score was -0.488.

As for `CSC(=O)NC12CC3CC(CC(C)(C3)C1)C2`, the z-score was 8.08 (active).

Take `CCc1ccc(-c2nc(-c3ccncc3)no2)cc1`: the z-score was determined as 2.31.

In turn, `CN=Cc1nc(-c2ccccc2)oc1O` yielded a z-score of 1.62.

`CCOC(=O)c1c(NC(=S)NCCc2ccccc2)sc2c1CC(C(C)C)OC2` (stereo not given): the z-score is 3.42 (active).

As to `CC(C)NC(=O)c1ccc2c(=O)n(Cc3ccco3)c(=S)[nH]c2c1`, the z-score came out at 0.167.

`COc1ccc(NC(=O)Cc2coc3cc(C)c(C(C)C)cc23)cc1S(=O)(=O)N1CCOCC1` displayed a z-score of -0.503.

`C/C(N)=C(/C#N)C(=O)CSc1nnc(COc2ccccc2Cl)o1` yielded a z-score of 0.832.

In turn, `CCOc1ccc(NC(=O)Nc2ccc3nccnc3c2)cc1` had a z-score of -0.163.

The compound `O=C(CCCn1c(=S)[nH]c2cc3c(cc2c1=O)OCO3)N1CCN(c2ccc(Cl)cc2)CC1` had a z-score of -0.36.

Compound `Cc1cc(N2CCN(c3ccccc3Cl)CC2)n2cc(-c3ccccc3)nc2n1` came in with a z-score of 0.105.

For `CC1CCN(CCCNC(=O)c2cc3c(=O)n(C)c4ccccc4c3n2C)CC1`, the z-score worked out at 2.7.

For `O=C(N/N=C/c1ccc(Cl)cc1Cl)Nc1ccccc1`, the z-score came to -0.276.

Turning to `O=C(O)c1ccc(NC(=S)NC(NC(=O)c2ccco2)C(Cl)(Cl)Cl)cc1` (stereo not given), the z-score came to -0.0488.

As to `CCN(CC)S(=O)(=O)c1ccc(N2CCOCC2)c(NS(=O)(=O)c2ccc(C)cc2)c1`, the z-score was -0.152.

The compound `CC(C)C(NC(=O)C1CCCCC1)C(=O)Nc1ccncc1` (stereo not given) had a z-score of 0.244.

Regarding `O=C(c1cccs1)c1cn(CC(=O)N2CCc3ccccc3C2)c2ccccc12`, the z-score worked out at -0.134.

Consider `CC(C)n1c(-c2ccc(C(C)(C)C)cc2)n[nH]c1=S`, for which the z-score was 8.21 (active).

In turn, `COC(=O)Nc1nnc(Cc2ccc(Cl)cc2)s1` yielded a z-score of 2.4.

For the compound `COc1ccccc1CNC(=S)NCCc1ccccc1`, the z-score was -0.133.

The compound `Cc1nn2c(-n3ccnc3C)c3c(nc2c1-c1ccccc1)CCC3` came in with a z-score of -0.311.

As for `Cc1nn(Cc2ccc(Cl)cc2)c(C)c1NC(=O)C1CC=CCC1C(=O)O` (stereo not given), the z-score is -0.0201.

In turn, `CN(CC(=O)Nc1cccnc1)S(=O)(=O)c1ccccc1` had a z-score of -0.0827.

As for `Cc1nc2ccccc2c(=O)n1/N=C/c1ccncc1`, the z-score is -0.171.

With `COC(=O)c1sccc1NC(=O)CSc1ccc(Cl)cc1`, the z-score turned out to be 0.289.

`CCOC(=O)C1CCCN(C(=O)c2cnn3c(C(F)(F)F)cc(-c4ccccc4)nc23)C1` (stereo not given) returned a z-score of -2.11.

`CCn1c(SC(C)C(=O)OC)nnc1-c1c[nH]c2ccccc12` (stereo not given) gave a z-score of -0.657.

As for `COc1cc(C)c(N)cc1C(C)C`, the z-score was 2.12.

Regarding `O=C(Cc1c(F)cccc1Cl)N1CCCC1`, the z-score is 0.183.

For `Oc1[nH]c2ccccc2c1N=NC(=S)NCC1CCCO1` (stereo not given), the z-score is 3.01 (active).

As to `CCCCN1C(=S)SC(C)(C)C1/[N+]([O-])=C/c1cccnc1` (stereo not given), the z-score was -0.00445.

The compound `COc1ccc(-c2nnc(-c3ccc(OCC(C)C)cc3)o2)cc1` displayed a z-score of 0.807.

The compound `CCCCOc1ccc(C(=O)N/C(=C\c2cccc([N+](=O)[O-])c2)C(=O)OC(C)C)cc1` returned a z-score of 0.536.

`Cc1cccc(OCC(O)CN2C(C)(C)CC(O)CC2(C)C)c1` (stereo not given): the z-score was 9.44 (active).

As to `Cc1c(NC(=S)NC(NC(=O)CC(C)C)C(Cl)(Cl)Cl)c(=O)n(-c2ccccc2)n1C` (stereo not given), the z-score was found to be 2.53.

On to `CN(C)S(=O)(=O)c1ccc(S(=O)(=O)NC2CCOC(C)(C)C2)cc1` (stereo not given), for which the z-score is -1.16.

For the compound `C#CC(CO)N(CCN(Cc1ccccc1)C(C#C)CO)Cc1ccccc1` (stereo not given), the z-score worked out at 2.19.

Take `Cc1ccc(-c2cnc(SCC(=O)N3CCCc4ccccc43)n2C)cc1`: the z-score was -0.31.

On to `COCCNC(=O)C(c1cccs1)N(C(=O)Cn1nnc2ccccc21)c1ccc(OC)cc1` (stereo not given), for which the z-score stood at 0.0248.

Consider `COC(=O)c1ccc(NC(=O)CSc2nnc(COc3ccccc3)n2C)cc1`, for which the z-score is 11.8 (active).

As to `CCCOc1c(Br)cc(/C=N/O)cc1OC`, the z-score is -0.858.

`CC(C)(C)NC(=O)COC(=O)/C=C/c1ccc(F)cc1` displayed a z-score of -0.0768.

Turning to `O=C(O)c1ccc(NC(=S)NC2CCCCC2)cc1`, the z-score was 0.13.

Consider `CCCCNC(=O)c1ccccc1C(=O)NCCCC`, for which the z-score came out at 0.0704.

Turning to `O=C(COc1ccccc1Cl)NC(=O)NC1CCCC1`, the z-score was 0.502.

For `Cc1cccc(NC(=O)C2CCCC2)c1`, the z-score was 0.277.

Regarding `CCCSc1nnc(Nc2ccccc2C)s1`, the z-score was 4.96 (active).

`CS(=O)(=O)c1ccc2nc(NC(=O)Nc3cccc(Cl)c3)sc2c1` showed a z-score of 0.135.

`CCCn1c(O)c(CN2CCCCC2)c(C)c(C#N)c1=O` displayed a z-score of -0.183.

`COc1cc(OC)cc(C(=O)NCc2n[nH]c(=S)n2-c2ccccc2OC)c1` came in with a z-score of -0.981.

In turn, `O=C(CSc1nc2ccccc2[nH]1)NC1CCCc2ccccc21` (stereo not given) showed a z-score of 2.41.

Compound `Cc1ccc2c(c1)N(CC(=O)NCc1ccco1)C(=O)CO2` gave a z-score of -0.265.

As for `CCOc1ccc(C(=O)CN2CCN(S(=O)(=O)c3ccc(Br)cc3)CC2)cc1`, the z-score is 4.08 (active).

Regarding `O=C(CN(Cc1ccccc1)C1=NCCS1)c1ccccc1`, the z-score came to -0.754.
